Measurements taken from PubChem BioAssay (Tox21).
Several values for one entry are separate records, joined by “and”; a condition that tells them apart may be missing. Equal values may be shown once. Inconclusive results are not listed. Entries that show only a call come without a potency. Some compounds were tested as several samples or in several runs, with calls that do not always agree. Activity calls are given as the source filed them. Unless noted, calls come from the whole dose curve; as a rule, active = well fitted curve in the direction sought with a large enough effect in the repeat runs; inconclusive = weak or mixed curves; inactive = no such curve, though single readings can be large; an effect the other way counts as inactive or inconclusive.

Key:
[1] = biological target: Acetylcholinesterase (Homo sapiens) (UniProt P22303); assay: Acetylcholinesterase (AChE) small molecule antagonists: enzyme-based qHTS assay (AID 1347397; calls by dose curve; note: nearly all actives have a fitted effect of over 55% in size); conditions: Potency: AChE enzyme activity inhibition; outcome: AChE enzyme activity inhibition
Method in brief: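 rhAChE 50 mU/mL (dispensed) + cpd or DMSO, 30 min RT; add DTNB/acetylthiocholine cocktail, 10 min RT; colorimetric thiocholine readout. qHTS, 1536-well format.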

[2] = biological target: Acetylcholinesterase (Homo sapiens) (UniProt P22303); assay: Acetylcholinesterase (AChE) small molecule antagonists: fluorescence cell-based qHTS assay (AID 1347398; calls by dose curve; note: nearly all actives have a fitted effect of over 50% in size); conditions: Potency: AChE activity; outcome: AChE activity
Method in brief: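 Read-out is Thiolite Green fluorescence at Ex/Em = 490/520 nm, formed by reaction with thiocholine released when cellular AChE in SH-SY5Y cells hydrolyzes acetylthiocholine. Compounds were preincubated 30 min at 37 C before substrate.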

[3] = biological target: Acetylcholinesterase (Homo sapiens) (UniProt P22303); assay: Acetylcholinesterase (AChE) small molecule antagonists: enzyme-based qHTS assay with human liver microsomes (AID 1347399; calls by dose curve; note: nearly all actives have a fitted effect of over 60% in size); conditions: Potency: qHTS inhibition; outcome: qHTS inhibition
Method in brief: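 Recombinant human AChE (50 mU/mL in the enzyme mix) and human liver microsomes (0.25 mg/mL final) were preincubated with compound and NADPH (0.25 mg/mL final) for 30 min at 37 C. Acetylthiocholine/DTNB was then added; thiocholine was read colorimetrically after 10 min at room temperature.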

[4] = biological target: Cytochrome P450 2D6 (Homo sapiens) (UniProt P10635); assay: Cytochrome P450 Family 2 Subfamily D Member 6 (CYP2D6) small molecule antagonists: luciferase reporter qHTS assay (AID 1671196); note: nearly all actives have a fitted effect of over 50% in size
Method in brief: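 Inhibition of CYP2D6 was gauged by loss of luminescence, since light produced tracks the luciferin generated from a proluciferin substrate. A 10 min room-temperature preincubation preceded 1 h NADPH-supported turnover.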

[5] = biological target: Cytochrome P450 2C19 (Homo sapiens) (UniProt P33261); assay: Cytochrome P450 Family 2 Subfamily C Member 19 (CYP2C19) small molecule antagonists: luciferase reporter qHTS assay (AID 1671197); note: nearly all actives have a fitted effect of over 65% in size
Method in brief: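 Luminescent readout of CYP2C19 activity: luciferin product detected 20 min after adding detection reagent. Before that, compound and enzyme-substrate mix preincubated 10 min at room temperature; NADPH-regenerating system started a 1 h, 37C reaction. Ketoconazole as positive control.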

[6] = biological target: Cytochrome P450 2C9 (Homo sapiens) (UniProt P11712); assay: Cytochrome P450 Family 2 Subfamily C Member 9 (CYP2C9) small molecule antagonists: luciferase reporter qHTS assay (AID 1671198); note: nearly all actives have a fitted effect of over 50% in size
Method in brief: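 Enzyme-substrate mix preincubated with compound 10 min at room temperature; reaction started with NADPH regeneration solution, 1 h 37C. Luminescent luciferin product read after 20 min detection reagent.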

[7] = biological target: Cytochrome P450 1A2 (Homo sapiens) (UniProt P05177); assay: Cytochrome P450 Family 1 Subfamily A Member 2 (CYP1A2) small molecule antagonists: luciferase reporter qHTS assay (AID 1671199); note: nearly all actives have a fitted effect of over 50% in size
Method in brief: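 Signal from luciferin formed by CYP1A2 from a proluciferin substrate is read as luminescence, expressed in relative luminescence units. Compounds sit with enzyme 10 min, NADPH-driven reaction runs 1 h, all at room temperature.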

[8] = biological target: Cytochrome P450 3A4 (Homo sapiens) (UniProt P08684); assay: Cytochrome P450 Family 3 Subfamily A Member 4 (CYP3A4) small molecule antagonists: luciferase reporter qHTS assay (AID 1671201); note: nearly all actives have a fitted effect of over 50% in size
Method in brief: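 P450-Glo CYP3A4 system with proluciferin substrate; compounds preincubated 10 min RT with enzyme-substrate mix, then NADPH regeneration added for 1 h RT. Detection reagent 20 min, luminescence read as relative luminescence units.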

[9] = biological target: Voltage-gated inwardly rectifying potassium channel KCNH2 (Homo sapiens) (UniProt Q12809); assay: Human Ether-a-go-go-Related Gene (hERG) channel small molecule antagonists: fluorescence cell-based qHTS assay (AID 1671200); note: nearly all actives have a fitted effect of over 50% in size
Method in brief: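 U2OS cells expressing the channel were plated at 1000 cells/well, incubated overnight at 37 C, then loaded with FluxOR II thallium-sensitive dye for 1 h at room temperature in the dark, with a further 10 min at room temperature before stimulation.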
Potency is the fitted concentration of half-maximal effect.

Chain of Cytochrome P450 2D6 (Homo sapiens) (P10635 whole entry, looked up): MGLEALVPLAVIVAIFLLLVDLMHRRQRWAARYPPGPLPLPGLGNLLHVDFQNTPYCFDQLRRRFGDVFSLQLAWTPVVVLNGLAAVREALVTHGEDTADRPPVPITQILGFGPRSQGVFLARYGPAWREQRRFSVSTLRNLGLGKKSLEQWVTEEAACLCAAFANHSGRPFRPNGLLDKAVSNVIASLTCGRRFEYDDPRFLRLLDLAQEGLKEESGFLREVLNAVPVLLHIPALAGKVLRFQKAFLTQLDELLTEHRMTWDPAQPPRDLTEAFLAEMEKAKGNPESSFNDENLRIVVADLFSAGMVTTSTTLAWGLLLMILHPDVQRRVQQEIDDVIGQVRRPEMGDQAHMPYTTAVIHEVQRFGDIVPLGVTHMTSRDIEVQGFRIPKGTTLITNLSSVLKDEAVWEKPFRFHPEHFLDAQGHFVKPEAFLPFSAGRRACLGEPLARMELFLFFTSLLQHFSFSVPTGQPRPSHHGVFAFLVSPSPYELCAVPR
Chain of Acetylcholinesterase (Homo sapiens) (P22303 whole entry, looked up): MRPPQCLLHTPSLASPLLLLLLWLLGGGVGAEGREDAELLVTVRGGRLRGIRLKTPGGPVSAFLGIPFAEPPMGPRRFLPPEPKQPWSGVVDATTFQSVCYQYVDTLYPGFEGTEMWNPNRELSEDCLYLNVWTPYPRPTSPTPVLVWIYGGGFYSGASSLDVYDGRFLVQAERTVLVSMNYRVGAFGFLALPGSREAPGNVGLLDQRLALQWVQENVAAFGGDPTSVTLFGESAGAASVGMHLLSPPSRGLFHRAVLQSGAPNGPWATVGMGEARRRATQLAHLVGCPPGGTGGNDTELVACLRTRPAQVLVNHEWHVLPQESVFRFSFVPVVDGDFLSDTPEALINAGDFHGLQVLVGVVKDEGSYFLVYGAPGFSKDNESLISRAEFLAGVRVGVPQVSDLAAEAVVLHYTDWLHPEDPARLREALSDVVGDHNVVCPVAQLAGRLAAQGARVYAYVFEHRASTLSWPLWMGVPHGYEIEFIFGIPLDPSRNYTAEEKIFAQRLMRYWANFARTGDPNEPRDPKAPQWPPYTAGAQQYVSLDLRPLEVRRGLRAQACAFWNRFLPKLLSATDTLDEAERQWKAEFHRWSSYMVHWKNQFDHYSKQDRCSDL
Chain of Cytochrome P450 1A2 (Homo sapiens) (P05177 whole entry, looked up): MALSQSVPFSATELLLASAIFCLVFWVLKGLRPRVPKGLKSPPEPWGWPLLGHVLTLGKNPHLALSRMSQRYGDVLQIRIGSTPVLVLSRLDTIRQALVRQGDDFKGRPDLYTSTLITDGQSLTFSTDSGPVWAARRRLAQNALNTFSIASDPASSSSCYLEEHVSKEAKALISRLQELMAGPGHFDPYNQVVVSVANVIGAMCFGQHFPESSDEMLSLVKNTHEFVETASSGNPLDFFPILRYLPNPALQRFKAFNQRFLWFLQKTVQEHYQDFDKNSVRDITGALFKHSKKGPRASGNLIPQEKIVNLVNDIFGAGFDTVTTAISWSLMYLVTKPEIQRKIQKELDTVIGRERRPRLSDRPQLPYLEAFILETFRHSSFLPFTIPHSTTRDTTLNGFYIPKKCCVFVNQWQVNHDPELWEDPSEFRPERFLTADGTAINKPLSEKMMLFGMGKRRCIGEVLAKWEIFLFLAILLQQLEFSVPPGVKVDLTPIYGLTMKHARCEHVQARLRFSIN
Chain of Cytochrome P450 2C9 (Homo sapiens) (P11712 whole entry, looked up): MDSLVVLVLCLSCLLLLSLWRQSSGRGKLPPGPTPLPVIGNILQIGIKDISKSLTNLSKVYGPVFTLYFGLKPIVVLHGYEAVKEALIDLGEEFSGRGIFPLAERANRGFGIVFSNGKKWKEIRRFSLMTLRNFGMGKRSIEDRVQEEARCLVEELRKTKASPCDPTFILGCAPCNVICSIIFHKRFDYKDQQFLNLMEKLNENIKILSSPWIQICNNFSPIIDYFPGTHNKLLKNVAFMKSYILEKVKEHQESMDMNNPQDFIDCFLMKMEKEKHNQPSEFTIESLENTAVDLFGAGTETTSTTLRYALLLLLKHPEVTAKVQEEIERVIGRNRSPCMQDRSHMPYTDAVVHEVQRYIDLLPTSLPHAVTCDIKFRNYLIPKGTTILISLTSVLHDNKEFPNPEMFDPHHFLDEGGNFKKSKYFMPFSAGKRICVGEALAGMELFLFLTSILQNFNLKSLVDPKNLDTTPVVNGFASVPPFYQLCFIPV
Chain of Cytochrome P450 3A4 (Homo sapiens) (P08684 whole entry, looked up): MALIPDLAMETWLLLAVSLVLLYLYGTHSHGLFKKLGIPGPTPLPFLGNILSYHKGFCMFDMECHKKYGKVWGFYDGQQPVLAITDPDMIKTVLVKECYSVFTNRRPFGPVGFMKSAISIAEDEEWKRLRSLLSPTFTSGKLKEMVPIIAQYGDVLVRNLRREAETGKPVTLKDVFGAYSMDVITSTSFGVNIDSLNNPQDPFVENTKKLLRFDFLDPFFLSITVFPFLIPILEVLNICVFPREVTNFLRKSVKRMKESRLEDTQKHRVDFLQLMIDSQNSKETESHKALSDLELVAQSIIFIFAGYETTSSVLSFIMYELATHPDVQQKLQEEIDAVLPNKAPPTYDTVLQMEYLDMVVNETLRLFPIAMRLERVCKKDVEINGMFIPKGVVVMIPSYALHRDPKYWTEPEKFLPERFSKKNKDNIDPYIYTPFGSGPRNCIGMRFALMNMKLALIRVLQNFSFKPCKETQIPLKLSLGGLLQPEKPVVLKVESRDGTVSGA
Chain of Voltage-gated inwardly rectifying potassium channel KCNH2 (Homo sapiens) (Q12809 whole entry, looked up): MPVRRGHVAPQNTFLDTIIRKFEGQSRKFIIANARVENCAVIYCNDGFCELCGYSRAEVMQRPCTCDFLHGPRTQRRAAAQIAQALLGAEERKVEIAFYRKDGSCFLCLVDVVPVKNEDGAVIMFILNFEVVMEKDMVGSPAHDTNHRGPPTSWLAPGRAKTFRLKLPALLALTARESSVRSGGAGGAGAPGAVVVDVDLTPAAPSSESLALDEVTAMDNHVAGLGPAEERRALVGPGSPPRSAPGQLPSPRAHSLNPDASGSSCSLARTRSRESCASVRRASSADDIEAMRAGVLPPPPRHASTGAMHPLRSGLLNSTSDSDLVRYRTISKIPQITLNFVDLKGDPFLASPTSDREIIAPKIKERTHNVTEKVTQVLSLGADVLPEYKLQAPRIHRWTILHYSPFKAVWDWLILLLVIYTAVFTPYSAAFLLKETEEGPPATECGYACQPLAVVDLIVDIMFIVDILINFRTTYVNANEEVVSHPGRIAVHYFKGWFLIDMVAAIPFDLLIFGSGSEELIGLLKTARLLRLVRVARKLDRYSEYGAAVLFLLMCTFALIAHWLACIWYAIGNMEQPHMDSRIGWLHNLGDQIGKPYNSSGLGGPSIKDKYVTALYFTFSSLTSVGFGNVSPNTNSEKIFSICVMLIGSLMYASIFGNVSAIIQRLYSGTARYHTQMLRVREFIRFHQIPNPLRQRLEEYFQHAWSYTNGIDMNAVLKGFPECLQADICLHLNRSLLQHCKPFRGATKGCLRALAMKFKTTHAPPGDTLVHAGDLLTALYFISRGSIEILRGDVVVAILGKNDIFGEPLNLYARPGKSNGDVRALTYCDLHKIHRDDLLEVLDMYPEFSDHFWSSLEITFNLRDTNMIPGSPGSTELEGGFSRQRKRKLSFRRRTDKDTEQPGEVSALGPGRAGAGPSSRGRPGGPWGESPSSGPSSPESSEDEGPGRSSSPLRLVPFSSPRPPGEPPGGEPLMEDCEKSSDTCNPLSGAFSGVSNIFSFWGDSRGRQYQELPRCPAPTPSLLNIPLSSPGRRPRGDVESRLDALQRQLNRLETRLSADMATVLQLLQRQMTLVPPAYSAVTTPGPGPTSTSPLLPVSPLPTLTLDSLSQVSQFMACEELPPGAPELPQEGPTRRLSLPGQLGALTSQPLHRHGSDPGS
Chain of Cytochrome P450 2C19 (Homo sapiens) (P33261 whole entry, looked up): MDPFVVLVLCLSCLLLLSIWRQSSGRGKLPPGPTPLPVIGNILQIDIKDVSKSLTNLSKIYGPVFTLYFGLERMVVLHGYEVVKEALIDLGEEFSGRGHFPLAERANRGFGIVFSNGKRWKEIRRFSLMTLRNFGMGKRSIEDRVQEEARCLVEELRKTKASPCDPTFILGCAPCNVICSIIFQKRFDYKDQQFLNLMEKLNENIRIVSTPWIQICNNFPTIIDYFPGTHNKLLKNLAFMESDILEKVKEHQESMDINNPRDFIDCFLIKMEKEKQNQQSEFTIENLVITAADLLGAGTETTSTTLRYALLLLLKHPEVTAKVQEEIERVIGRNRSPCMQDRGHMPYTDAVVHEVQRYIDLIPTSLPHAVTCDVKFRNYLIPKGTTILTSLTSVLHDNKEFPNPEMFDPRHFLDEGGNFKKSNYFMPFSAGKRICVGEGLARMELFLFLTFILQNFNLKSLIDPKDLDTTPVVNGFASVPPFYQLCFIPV

Row | SMILES | Potency [1] | Potency [2] | Potency [3] | Potency [4] | Potency [5] | Potency [6] | Potency [7] | Potency [8] | Potency [9]
1 | CCCC[N+](CCCC)(CCCC)CCCC | inactive | inactive | inactive | 0.0089 µM (active) | inactive | inactive | inactive | inactive | 
2 | C[C@]12CC[C@H]3[C@@H](CCC4=CC(=O)CC[C@@H]43)[C@@H]1CC[C@@H]2OC(=O)CCc1ccccc1 | inactive | inactive | inactive | inactive | inactive | 30.9 µM (active) | inactive | inactive | 
3 | CN(C1CCCCC1)C1CCCCC1 | inactive | inactive | inactive | 3.17 µM (active) | inactive |  | inactive | inactive | inactive
4 | C=CC(=O)NC(C)(C)CC(C)=O | inactive | inactive | inactive | 35.6 µM (active) | inactive | inactive | inactive | inactive | inactive
5 | O=C1c2ccccc2C(=O)N1SC(Cl)(Cl)Cl | inactive | inactive | inactive | inactive | 78.5 µM (active) and 20 µM (active) | 24.8 µM (active) and 11.2 µM (active) | 24.8 µM (active) and 22.4 µM (active) | inactive | 24.2 µM (active) and 38.9 µM (active)
6 | NC(=S)c1c(Cl)cccc1Cl | inactive | inactive | inactive | inactive | inactive |  | 28.3 µM (active) | 28.3 µM (active) | inactive
7 | CCC(C)Cl (stereo not given) | inactive | inactive | inactive | inactive | inactive | inactive |  | inactive | inactive
8 | COc1ccc(C(=O)c2c(C)n(CCN3CCOCC3)c3ccccc23)cc1 | inactive | inactive | inactive | 15.5 µM (active) | 34.7 µM (active) | 12.3 µM (active) |  |  | inactive
9 | c1ccc2c(c1)sc1ccccc12 | inactive | inactive | inactive | inactive | 39.9 µM (active) and inactive | inactive | 3.17 µM (active) and 2.57 µM (active) | inactive | inactive
10 | C[C@H](N)[C@H](O)c1ccc(O)c(O)c1 | inactive | 0.776 µM (active) | inactive | inactive | inactive | inactive | inactive | inactive | inactive
11 | C[C@H]1O[C@H](OC2[C@@H](O)[C@@H](O)C(O)[C@H](O)[C@H]2O)[C@@H](N)C[C@@H]1N=C(N)C(=O)O (stereo not given in full) | inactive | inactive | inactive | inactive | inactive | inactive |  | inactive | inactive
12 | C=CCOC(=O)C(C)(C)OC(=O)c1cc(-n2c(=O)cc(C(F)(F)F)n(C)c2=O)ccc1Cl | inactive | inactive | inactive | 27.7 µM (active) | 49.3 µM (active) | 15.6 µM (active) |  | 0.553 µM (active) | inactive
13 | O=C=NC1CCCCC1 | inactive | inactive | inactive | inactive | inactive | inactive | inactive | inactive | inactive
14 | COC1=CC(=O)O[C@@H](/C=C/c2ccc3c(c2)OCO3)C1 | inactive | inactive | inactive | 34.1 µM (active) | 8.56 µM (active) | 2.71 µM (active) | 3.41 µM (active) | 4.81 µM (active) | inactive
15 | CC(C)(C)N(NC(=O)c1ccc(Cl)cc1)C(=O)c1ccccc1 | inactive | inactive | inactive | inactive | 4.45 µM (active) | 11.2 µM (active) | 39.7 µM (active) | 7.92 µM (active) | inactive
16 | C=C(C)C(=O)OCCCCOC(=O)C(=C)C | inactive | inactive | inactive | inactive | 7.96 µM (active) | 39.9 µM (active) | 25.2 µM (active) | inactive | inactive
17 | CCCCC1C(=O)NC(=O)N(C2CCCCC2)C1=O (stereo not given) | inactive | inactive | inactive | inactive | 27.5 µM (active) |  | inactive | inactive | inactive
18 | CCCCCCCCP(=O)(O)O | inactive | inactive | inactive | inactive | inactive | inactive |  | inactive | inactive
19 | O=C(N/N=C/c1ccc([N+](=O)[O-])o1)c1cc([N+](=O)[O-])cc([N+](=O)[O-])c1O | inactive | inactive | inactive | inactive | inactive | 30.9 µM (active) | inactive | inactive | inactive
20 | C[N+](C)(C)CC1CO1 (stereo not given) | inactive | inactive | inactive | inactive | inactive | inactive |  | inactive | inactive
21 | NNCCO | inactive | inactive | inactive | inactive | inactive | inactive | inactive | inactive | inactive
22 | CCN(C(C)=O)c1cccc(-c2ccnc3c(C#N)cnn23)c1 | inactive | inactive | inactive | inactive | 27.5 µM (active) |  | inactive | inactive | inactive
23 | N#CC(C#N)=Cc1ccc(O)c(O)c1 | inactive | inactive | inactive | inactive | inactive | 17.4 µM (active) |  | inactive | inactive
24 | C1CS1 | inactive | inactive | inactive | inactive | inactive | inactive | 64.9 µM (active) | inactive | inactive
25 | CCC(C)(C)O | inactive | inactive | inactive | inactive | inactive | inactive |  | inactive | inactive

Row | SMILES | Potency [1] | Potency [2] | Potency [3] | Potency [4] | Potency [5] | Potency [6] | Potency [7] | Potency [8] | Potency [9]
26 | C[C@H]1[C@@H]2Cc3ccc(O)cc3[C@@]1(C)CCN2C | 33.9 µM (active) | 2.14 µM (active) | 191 µM (active) | 33.9 µM (active) | 53.8 µM (active) | inactive | inactive | inactive | inactive
27 | CC(C)(C)OOC(C)(C)CCC(C)(C)OOC(C)(C)C | inactive | inactive | inactive | inactive | inactive |  | inactive | inactive | inactive
28 | Nc1ccccc1C(=O)OCC(O)CO (stereo not given) | inactive | inactive | inactive | inactive | inactive | inactive | inactive | inactive | inactive
29 | CC(C)CCCCCCCOC(=O)c1ccccc1C(=O)OCCCCCCCC(C)C | inactive | inactive | inactive | inactive | inactive |  | inactive | inactive | inactive
30 | C=CCSSCC=C | inactive | inactive | inactive | inactive | 7.96 µM (active) |  | 31.7 µM (active) | inactive | inactive
31 | COC(=O)C1(O)c2ccccc2-c2ccccc21 | inactive | inactive | inactive | inactive | 79.6 µM (active) |  | 25.2 µM (active) |  | 
32 | Cc1cccc(C)c1NC1=NCCCS1 | inactive | inactive | inactive |  | inactive | inactive | inactive |  | inactive
33 | CCCC1CCCCN1 (stereo not given) | inactive | inactive | inactive |  | inactive | inactive | inactive | inactive | inactive
34 | CCCBr | inactive | inactive | inactive |  | inactive | inactive | inactive |  | inactive
35 | CC(O)CN1CCN(CC(=O)[O-])CCN(CC(=O)[O-])CCN(CC(=O)[O-])CC1.[Gd+3] (stereo not given) | inactive | inactive | inactive | inactive |  |  | inactive | inactive | inactive
36 | CCCCC#N | inactive | inactive | inactive | inactive |  | inactive | inactive | inactive | inactive
37 | O=[N+]([O-])c1cc(Cl)c(Cl)cc1Cl | inactive | inactive | inactive | inactive |  | inactive | 5.61 µM (active) | inactive | inactive
38 | CCOC(=O)C1OC1(C)c1ccccc1 (stereo not given) | inactive | inactive | inactive | 71.6 µM (active) and inactive | 35.9 µM (active) and 71 µM (active) |  |  | inactive | inactive
39 | CCC1(CC)C(=O)NC(=O)NC1=O | inactive | inactive | inactive | inactive |  | inactive | inactive | inactive | inactive
40 | CCC(=O)O[C@@H]1C=C2CCC3C(CCC4(C)C3CC[C@@H]4OC(=O)CC)C2CC1 (stereo not given in full) | inactive | inactive | inactive | inactive |  | 15.5 µM (active) |  | inactive | inactive
41 | CCOC(=O)c1cncn1C(C)c1ccccc1 (stereo not given) | inactive | inactive | inactive | inactive |  | 12.3 µM (active) |  |  | inactive
42 | OCCSSCCO | inactive | inactive | inactive | inactive | 56.4 µM (active) |  |  | inactive | inactive
43 | C=CCc1ccccc1O | inactive | inactive | inactive | inactive | inactive |  | 31.7 µM (active) | inactive | inactive
44 | CN1C(=O)CN=C(c2ccccc2)c2cc([N+](=O)[O-])ccc21 | inactive | inactive | inactive | inactive | inactive |  | inactive | inactive | inactive
45 | O=C(O)C(F)(F)C(F)(F)C(F)(F)C(F)(F)C(F)(F)F | inactive | inactive | inactive | inactive |  | 15.9 µM (active) | inactive | inactive | inactive
46 | C1CCNCC1 | inactive | inactive | inactive |  | inactive | inactive | 36.8 µM (active) | inactive | inactive
47 | CC(Oc1cccc(Cl)c1)C(=O)O (stereo not given) | inactive | inactive | inactive | inactive | inactive |  | inactive | inactive | inactive
48 | CCNC(=O)NC(=O)/C(C#N)=N/OC | inactive | inactive | inactive | inactive | inactive |  |  | inactive | inactive
49 | Oc1cccc(Cl)c1 | inactive | inactive | inactive | inactive |  | inactive |  | inactive | inactive
50 | COC(=O)Cc1ccccc1 | inactive | inactive | inactive | inactive | inactive |  | inactive | inactive | inactive
